Laboratory results reported in PubChem BioAssay.

Assay: reversal of MRP1-mediated doxorubicin resistance, pilot screen, H69AR cells, doxorubicin co-treatment (AID 601)
Conditions: H69AR cells + 2 uM doxorubicin, CellTiter-Glo, 72 h; measured here: viability with 2 uM doxorubicin; at 10 µM; stronger effect = lower value

In order of falling viability:
1. CCOC(=O)C1CCN(c2c(NCCN3CCN(c4ccccc4)CC3)c(=O)c2=O)CC1  104%
2. Cc1nc(Nc2nc(=O)c3ccccc3n2C)nc2c(C)cccc12  99%
3. CCOC(=O)C1CCN(c2c(N3CCCCCC3)c(=O)c2=O)CC1  97.1%
4. Cc1ccc(-n2nnnc2SCC(=O)N2CCN(C(=O)c3ccco3)CC2)c(C)c1  94.8%
5. O=C(NCc1ccc(F)cc1)C1CCN(C(=O)NCc2ccccc2)CC1  93.8%
6. Cc1c(NC(=O)C(C)OC(=O)COc2cccc3c2OC(C)(C)C3)c(=O)n(-c2ccccc2)n1C (stereo not given)  93.3%
7. O=C(CSc1nc(-c2ccccc2)cs1)NCc1ccco1  93%
8. N#Cc1c(NC(NC(=O)c2ccco2)C(=O)c2ccccc2)sc2c1CCCC2 (stereo not given)  92.8%
9. CC(C)(C)OC(=O)NCCc1nnc(SCC(=O)c2ccc(Cl)cc2)o1  92.4%
10. C=CCn1c(SCC(=O)c2ccc(OC)cc2)nnc1C(C)NC(=O)c1cccs1 (stereo not given)  92.4%
11. O=C1c2ccccc2C(=O)N1Cc1nc2ccccc2c(=O)n1CCN1CCOCC1  92.2%
12. CC(=O)c1ccc(NS(=O)(=O)c2ccccc2)cc1  91.6%
13. COC(=O)c1[nH]c2cc(OC)ccc2c1NC(=O)CN1CCOCC1  91.3%
14. COC(=O)CC1SCCNC1=O (stereo not given)  90.6%
15. Cc1cc(C)n(-c2nc3c(c(=O)n(Cc4ccc(Cl)c(Cl)c4)c(=O)n3C)n2C)n1  89.6%
16. COc1ccc(NS(=O)(=O)c2c(C)[nH]c(=O)[nH]c2=O)c(OC)c1  89.5%
17. CCSc1nnc(NC(=O)C2CCCN(S(=O)(=O)c3cnc[nH]3)C2)s1 (stereo not given)  89.4%
18. NC(=O)CSc1nnc(-c2ccc(O)cc2)n1Cc1ccco1  89.3%
19. COC(=O)c1ccc(CSc2nc(-c3ccc(OC)cc3)nc3c2c(=O)n(C)c(=O)n3C)o1  89%
20. O=C(c1ccccc1Br)N1CCN(c2ccccc2)CC1  88.9%
21. CC1CCN(C(=O)CN2C(=O)C(C)(C)Oc3ccc(C(=O)NC4CCCC4)cc32)CC1  88.9%
22. c1cncc(-c2nnc3n2N=C(c2cccs2)CS3)c1  88.5%
23. c1cn(CC2(Cn3ccnc3)COC2)cn1  87.8%
24. Cc1cc(=O)n2nc(-c3ccccc3)sc2n1  87.8%
25. COc1cccc(-c2noc(C3CCCN(C(=O)Cc4ccccc4)C3)n2)c1 (stereo not given)  87.3%
26. CCOC(=O)N1CCN(c2c(N3CCc4ccccc4C3)c(=O)c2=O)CC1  85.4%
27. CCc1ccc(CNCc2cccnc2)cc1  85.4%
28. COc1ccccc1NC(=O)C1=C(C)Nc2nc(CCCO)nn2C1c1cccnc1 (stereo not given)  85.2%
29. Cn1c(-n2c(-c3ccco3)nc3ccccc3c2=O)nc2ccccc21  85%
30. O=C1CC(Cc2ccccc2)C(=O)N1CCCn1ccnc1 (stereo not given)  84%
31. Cc1sc2c(c1C)CN(C1CC(C)(C)NC(C)(C)C1)CN2C(=O)c1ccco1  83.4%
32. O=C(O)C1CCCN1C(=O)Nc1ccc(F)cc1 (stereo not given)  83.1%
33. Cc1ccc(CSC2=NCCN2C(=O)c2ccco2)cc1  81.5%
34. CCOC(=O)c1cc2c(=O)n3cccc(C)c3nc2n(CCc2ccccc2)c1=N  79.8%
35. CCOc1ccc(NC(=O)c2ccc3c(c2)N(Cc2ccc(F)cc2)C(=O)CS3=O)cc1 (stereo not given)  78.6%
36. CCn1c(=O)cc(OCC(=O)NC2CCCCC2)c2ccccc21  77.5%
37. COc1ccc(-n2nnc3c(=O)n(C/C=C/c4ccccc4)cnc32)cc1  77.1%
38. O=C(CSc1nnc(-c2ccc(Br)o2)n1Cc1ccccc1)c1ccccc1F  75.9%
39. COc1ccc(OC)c(C(=O)CSc2nnc(-c3ccc(OC)c(OC)c3)o2)c1  73.7%
40. O=C(CSc1ncnc2c1cnn2Cc1ccccc1)Nc1ccc2c(c1)OCCO2  61.3%

Same assay, conditions: H69AR cells, CellTiter-Glo, 72 h; compound alone cytotoxicity; at 10 µM

In order of falling viability:
1. CC(C)(C)OC(=O)NCCc1nnc(SCC(=O)c2ccc(Cl)cc2)o1  105%
2. O=C(c1ccccc1Br)N1CCN(c2ccccc2)CC1  102%
3. O=C(NCc1ccc(F)cc1)C1CCN(C(=O)NCc2ccccc2)CC1  101%
4. c1cn(CC2(Cn3ccnc3)COC2)cn1  99.7%
5. CCOC(=O)C1CCN(c2c(NCCN3CCN(c4ccccc4)CC3)c(=O)c2=O)CC1  99.1%
6. NC(=O)CSc1nnc(-c2ccc(O)cc2)n1Cc1ccco1  98.6%
7. CC(=O)c1ccc(NS(=O)(=O)c2ccccc2)cc1  98.6%
8. CCOC(=O)C1CCN(c2c(N3CCCCCC3)c(=O)c2=O)CC1  98%
9. COc1ccccc1NC(=O)C1=C(C)Nc2nc(CCCO)nn2C1c1cccnc1 (stereo not given)  96.2%
10. COC(=O)CC1SCCNC1=O (stereo not given)  95.6%
11. Cc1cc(C)n(-c2nc3c(c(=O)n(Cc4ccc(Cl)c(Cl)c4)c(=O)n3C)n2C)n1  95.6%
12. Cc1ccc(-n2nnnc2SCC(=O)N2CCN(C(=O)c3ccco3)CC2)c(C)c1  95.5%
13. O=C(CSc1nc(-c2ccccc2)cs1)NCc1ccco1  94.8%
14. COC(=O)c1[nH]c2cc(OC)ccc2c1NC(=O)CN1CCOCC1  94.3%
15. O=C(O)C1CCCN1C(=O)Nc1ccc(F)cc1 (stereo not given)  93.6%
16. CC1CCN(C(=O)CN2C(=O)C(C)(C)Oc3ccc(C(=O)NC4CCCC4)cc32)CC1  93.4%
17. c1cncc(-c2nnc3n2N=C(c2cccs2)CS3)c1  92.5%
18. CCc1ccc(CNCc2cccnc2)cc1  92.4%
19. Cc1cc(=O)n2nc(-c3ccccc3)sc2n1  92.3%
20. O=C1CC(Cc2ccccc2)C(=O)N1CCCn1ccnc1 (stereo not given)  92.2%
21. Cc1c(NC(=O)C(C)OC(=O)COc2cccc3c2OC(C)(C)C3)c(=O)n(-c2ccccc2)n1C (stereo not given)  92%
22. CCOC(=O)N1CCN(c2c(N3CCc4ccccc4C3)c(=O)c2=O)CC1  91.7%
23. CCSc1nnc(NC(=O)C2CCCN(S(=O)(=O)c3cnc[nH]3)C2)s1 (stereo not given)  91.3%
24. COc1ccc(NS(=O)(=O)c2c(C)[nH]c(=O)[nH]c2=O)c(OC)c1  90.8%
25. Cn1c(-n2c(-c3ccco3)nc3ccccc3c2=O)nc2ccccc21  90.3%
26. CCOc1ccc(NC(=O)c2ccc3c(c2)N(Cc2ccc(F)cc2)C(=O)CS3=O)cc1 (stereo not given)  90%
27. O=C1c2ccccc2C(=O)N1Cc1nc2ccccc2c(=O)n1CCN1CCOCC1  88.8%
28. CCn1c(=O)cc(OCC(=O)NC2CCCCC2)c2ccccc21  87%
29. C=CCn1c(SCC(=O)c2ccc(OC)cc2)nnc1C(C)NC(=O)c1cccs1 (stereo not given)  87%
30. N#Cc1c(NC(NC(=O)c2ccco2)C(=O)c2ccccc2)sc2c1CCCC2 (stereo not given)  86.4%
31. Cc1nc(Nc2nc(=O)c3ccccc3n2C)nc2c(C)cccc12  86.1%
32. COc1ccc(-n2nnc3c(=O)n(C/C=C/c4ccccc4)cnc32)cc1  86.1%
33. COc1cccc(-c2noc(C3CCCN(C(=O)Cc4ccccc4)C3)n2)c1 (stereo not given)  85%
34. Cc1ccc(CSC2=NCCN2C(=O)c2ccco2)cc1  84.3%
35. Cc1sc2c(c1C)CN(C1CC(C)(C)NC(C)(C)C1)CN2C(=O)c1ccco1  83.7%
36. CCOC(=O)c1cc2c(=O)n3cccc(C)c3nc2n(CCc2ccccc2)c1=N  77.9%
37. COC(=O)c1ccc(CSc2nc(-c3ccc(OC)cc3)nc3c2c(=O)n(C)c(=O)n3C)o1  77.4%
38. COc1ccc(OC)c(C(=O)CSc2nnc(-c3ccc(OC)c(OC)c3)o2)c1  74.5%
39. O=C(CSc1nnc(-c2ccc(Br)o2)n1Cc1ccccc1)c1ccccc1F  64.7%
40. O=C(CSc1ncnc2c1cnn2Cc1ccccc1)Nc1ccc2c(c1)OCCO2  56.1%
